Data: PubChem BioAssay AID1942 (Johns Hopkins Ion Channel Center, 2009)
Among all 2,400 compounds or so, about 580 (24%) were called active.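 Rule for the calls: active = activity change at or above the mean plus 3 SD of buffer wells without dofetilide, per plate; inactive = the rest.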 The list is a sample of the results.

Target: Potassium voltage-gated channel subfamily KQT member 2 (Rattus norvegicus) (UniProt O88943)
Assay: rat KCNQ2 channel activation by compounds alone, confirmation, counter-screen for hERG block protector project, cell-based, CHO, FluxOR thallium flux (AID 1942);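 note: normalized value minus buffer-control mean plus three SD of buffer wells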
Conditions: CHO-KCNQ2 cells, FluxOR thallium flux fluorescence; at 10 µM; active compounds read high

Chain of Potassium voltage-gated channel subfamily KQT member 2 (Rattus norvegicus) (O88943 whole entry, looked up): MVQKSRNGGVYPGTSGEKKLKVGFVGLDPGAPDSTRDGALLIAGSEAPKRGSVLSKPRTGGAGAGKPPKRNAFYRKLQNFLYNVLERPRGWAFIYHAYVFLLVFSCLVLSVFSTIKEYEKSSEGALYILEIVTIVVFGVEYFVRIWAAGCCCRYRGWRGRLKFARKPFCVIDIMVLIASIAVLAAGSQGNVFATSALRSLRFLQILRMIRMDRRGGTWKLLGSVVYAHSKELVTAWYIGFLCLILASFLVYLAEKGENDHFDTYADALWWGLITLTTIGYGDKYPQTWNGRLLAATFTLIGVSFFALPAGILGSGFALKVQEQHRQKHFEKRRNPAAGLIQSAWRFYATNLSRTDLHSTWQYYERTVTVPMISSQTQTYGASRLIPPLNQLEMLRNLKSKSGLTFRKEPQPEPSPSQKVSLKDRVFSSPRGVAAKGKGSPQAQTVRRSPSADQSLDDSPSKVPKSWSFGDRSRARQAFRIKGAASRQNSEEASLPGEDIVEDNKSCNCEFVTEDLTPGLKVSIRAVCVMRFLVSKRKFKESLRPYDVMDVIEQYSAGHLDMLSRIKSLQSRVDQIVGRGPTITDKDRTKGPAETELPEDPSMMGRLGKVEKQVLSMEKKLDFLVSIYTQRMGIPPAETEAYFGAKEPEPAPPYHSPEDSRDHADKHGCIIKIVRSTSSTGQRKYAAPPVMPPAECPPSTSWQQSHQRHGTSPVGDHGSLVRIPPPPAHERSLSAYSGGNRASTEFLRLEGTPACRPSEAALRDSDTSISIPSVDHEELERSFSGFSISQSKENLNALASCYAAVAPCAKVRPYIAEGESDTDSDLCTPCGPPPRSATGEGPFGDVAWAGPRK

SMILES | activity change, less the hit threshold
O=C(COC(=O)c1ccc(Br)o1)NC1CCCCC1 | -6% (inactive)
C=CCN(c1ccc(Cl)cc1)S(=O)(=O)c1cccc(C(=O)O)c1 | 4.4% (active)
O=C(c1cccs1)N1CCN=C1SCc1ccccc1 | -22.6% (inactive)
COc1ccc(CCN2C(=O)CSC2=S)cc1OC | -24% (inactive)
Nc1nc2n(n1)C(=O)CC(c1ccc(Cl)cc1)N2 (stereo unspecified) | -10.5% (inactive)
CN1C(=O)/C(=N\OC(=O)c2cccc3ccccc23)c2ccccc21 | -9.4% (inactive)
O=C(NC(=S)Nc1ccccc1)c1cc(-c2ccccc2)nc2ccccc12 | -5.5% (inactive)
N#Cc1ccc(-c2ccc(OCC(=O)Nc3cccnc3)cc2)cc1 | -9.1% (inactive)
Cc1noc(C)c1CSc1ncnc2sc3c(c12)CCCCC3 | 14.8% (active)
O=C(NCCc1ccc(F)cc1)c1coc(=O)c(Br)c1 | -6% (inactive)
CCC1(c2ccc(Cl)cc2)NC(=S)N(c2ccccc2)N1 (stereo unspecified) | 84.8% (active)
CCCN1CCN(CCCNC(=O)Cn2nc(C)n3c(cc4cc(OC)ccc43)c2=O)CC1 | -25.2% (inactive)
S=C(NCc1ccccc1)NCc1ccccc1Cl | -23.7% (inactive)
N#Cc1c(N)c(C(=O)c2ccccc2)n2ccccc12 | -16.1% (inactive)
CCN(Cc1ccccc1)C(=S)NC(=O)c1ccccc1Br | 66.7% (active)
O=C1C=C(c2ccccc2)OC(=O)C1C(=O)c1ccccc1 (stereo unspecified) | -12.8% (inactive)
CC(/C=C1\SC(=S)N(NS(=O)(=O)c2ccc(C)cc2)C1=O)=C\c1ccccc1 | 8.8% (active)
COc1cc(/C=C2/C(=O)NN(c3ccc(Cl)c(Cl)c3)C2=O)cc([N+](=O)[O-])c1O | -18.7% (inactive)
Cc1cc(N2CCN(C)CC2)nc(N2CCOCC2)n1 | -10% (inactive)
Cc1nc2ccccc2n1-c1ccccc1 | -4.2% (inactive)
O=C(NC(=S)Nc1cc(C(F)(F)F)ccc1Cl)c1ccccc1 | -6.4% (inactive)
Cc1nc2ccc(C(=O)O)cc2[nH]1 | -10.4% (inactive)
O=C(COc1ccc2ccccc2c1Br)Nc1cccnc1 | -22.1% (inactive)
Cn1c(=O)c2c(nc(Cl)n2CC(=O)N2CCCCC2)n(C)c1=O | -22.7% (inactive)
CCOC(=O)C1=NN(C(=O)c2ccc(OC)cc2)C(O)(c2ccc(Cl)cc2)C1 (stereo unspecified) | 71.1% (active)
COc1ccc(CCNC(=O)Cn2c(=O)n(-c3ccc(F)cc3)c(=O)c3sccc32)cc1OC | -19.4% (inactive)

SMILES | activity change, less the hit threshold
COc1cc(NC(=O)c2ccc3c(c2)OCO3)ccc1NC(=O)c1cccs1 | -18.6% (inactive)
c1ccc(-c2ccnc3nc(N4CCN(c5ccccc5)CC4)nn23)cc1 | -26.3% (inactive)
O=S(=O)(Nc1cccc(-n2cnnn2)c1)c1ccc(Cl)nc1 | -9% (inactive)
Cc1ccc(CC23CN4CCN(CC(C4)C2O)C3)c(C)c1 (stereo unspecified) | -8.4% (inactive)
COc1ccc(-n2c(O)c(/C=C3\C=Nc4ccccc43)c(=O)[nH]c2=O)cc1 | -40% (inactive)
O=C(NC1CCCC1)C(c1ccncc1)N(C(=O)Cn1nnc(-c2ccccc2F)n1)c1cccc(F)c1 (stereo unspecified) | -18% (inactive)
COc1cc(OC)c(C2=NOC(C(=O)Nc3ccc4c(c3)OCO4)C2)cc1Cl (stereo unspecified) | -22.1% (inactive)
CCCCC(=O)Nc1ccc(NCc2ccc(C)s2)cc1 | 42.5% (active)
O=C(CSc1cccc2cccnc12)N/N=C/c1cccnc1 | -18.6% (inactive)
O=C(CNCC1CCCO1)N1CCCCCC1 (stereo unspecified) | -15.5% (inactive)
Brc1ccc(-c2noc(CCc3ccccc3)n2)cc1 | -24.9% (inactive)
CCc1ccc(/C=C/C(=O)C2C(=O)c3ccccc3C2=O)cc1 | 37.2% (active)
Cc1ccc(C(C#N)c2ccc3c(C(F)(F)F)cc(C(F)(F)F)nc3n2)cc1 (stereo unspecified) | -5.9% (inactive)
CCOC(=O)Cc1csc(NC(=S)NC(=O)C(C)(C)C)n1 | -1.3% (inactive)
O=C(NC(=S)N1CCN(c2nc(-c3ccccc3)cs2)CC1)c1cncc(Br)c1 | 45.1% (active)
COc1ccc(OC)c(NC(=O)C(=O)NNC(=O)c2cccs2)c1 | -6.1% (inactive)
Cc1ccc(Nc2nc(-c3cccs3)cs2)nc1 | -16.1% (inactive)
Cc1ccc(NC(=S)N2CCN(c3ccccc3F)CC2)c(C)c1 | -10.4% (inactive)
CCC(=O)Nc1ccc(N2CCOCC2)c(S(=O)(=O)Nc2ccc(OC)cc2)c1 | -22.6% (inactive)
O=C(NC(=S)N1CCN(Cc2ccc3c(c2)OCO3)CC1)c1cccc(Br)c1 | 46.4% (active)
O=C(N/N=C/c1ccc2cccc(OCc3ccccc3)c2n1)c1ccc(Br)cc1 | -9.5% (inactive)
O=C(O)c1cccc(C(=O)Nc2cccc(NC(=O)C3CCCO3)c2)c1 (stereo unspecified) | -21.4% (inactive)
Fc1ccccc1NC(=S)N/N=C/c1ccccc1Br | -25.7% (inactive)
CCC1(CC)Cc2ccccc2-c2[nH]c(=S)[nH]c(=O)c21 | -28.1% (inactive)
Cc1onc(C(=O)N2CCC(C(N)=O)CC2)c1-c1ccccc1Cl | -22.2% (inactive)
